Reference: PubChem BioAssay (NCATS)
Where “and” joins values, the source holds several entries; their conditions need not be identical. Identical values can stand only once. Results filed as inconclusive are left out. Entries that show only a call come without a potency. A number with no mark means an inactive call. Calls of active or inactive are those of the source. Calls follow the shape of the dose curve; as a rule, active = well fitted curve in the direction sought with a large enough effect; inconclusive = small, poorly fitted or top-dose-only effect, or another doubt; inactive = no such curve, though single readings can be large; an effect the other way counts as inactive or inconclusive.

What was measured:
CRL-7250 = normal cell line; test: Cytotoxic Profiling of Annotated Libraries Using Quantitative High-Throughput Screening (AID 1296008); conditions: Five cell lines viability, CellTiter-Glo ATP luminescence, 48-72 h; max response: stronger effect = lower value; also: nearly all actives have a fitted effect of over 60% in size; also: potency is read from the fitted curve at half-maximal effect
In short: (§1)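 Cells exposed to compounds for 48 or 72 hr at 37 degrees Celsius. Viability read as ATP-coupled luminescence with CellTiter-Glo after 10 min at room temperature.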

HaCat = test: as above; conditions: Five cell lines viability, CellTiter-Glo ATP luminescence, 48-72 h; max response: stronger effect = lower value
In short: as §1

KB-3-1 = test: as above; conditions: Five cell lines viability, CellTiter-Glo ATP luminescence, 48-72 h; max response: stronger effect = lower value
In short: as §1

NIH3T3 = test: as above; conditions: Five cell lines viability, CellTiter-Glo ATP luminescence, 48-72 h; max response: stronger effect = lower value
In short: as §1

C33A = test: Primary qHTS to identify gynecologic anti-cancer compounds using libraries of approved drugs and bioactive compounds (AID 1345084); conditions: Gynecologic cancer cell panel viability, ATPlite luminescence, 48 h; series mostly up to 57.5 µM; also: nearly all actives have a fitted effect of over 55% in size
In short: (§2)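 Five-point cytotoxicity, 48 h drug exposure at 37 C, 5% CO2, on cells seeded 16 h beforehand. ATP content read by ATPlite luminescence.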

CASKI = test: as above; conditions: Gynecologic cancer cell panel viability, ATPlite luminescence, 48 h; series mostly up to 57.5 µM
In short: as §2

Es-2 = test: as above; conditions: Gynecologic cancer cell panel viability, ATPlite luminescence, 48 h; series mostly up to 57.5 µM
In short: as §2

HeLa = test: as above; conditions: Gynecologic cancer cell panel viability, ATPlite luminescence, 48 h; series mostly up to 57.5 µM
In short: as §2

Hek293T = test: as above; conditions: Gynecologic cancer cell panel viability, ATPlite luminescence, 48 h, control line for the selectivity index; series mostly up to 57.5 µM
In short: as §2

JEG-3 = test: as above; conditions: Gynecologic cancer cell panel viability, ATPlite luminescence, 48 h; series mostly up to 57.5 µM
In short: as §2

OV90 = test: as above; conditions: Gynecologic cancer cell panel viability, ATPlite luminescence, 48 h; series mostly up to 57.5 µM
In short: as §2

CAOV3 = test: as above; conditions: Gynecologic cancer cell panel viability, ATPlite luminescence, 48 h; series mostly up to 57.5 µM
In short: as §2

With `Cc1ccc(N2CCN(CCC3NC(=O)c4ccccc43)CC2)cc1C` (stereo not given) the max response (CRL-7250) was 4.52%, the max response (HaCat) was -0.27% and the max response (KB-3-1) was -2.29%. The max response (NIH3T3) was 0.934%, the Potency (C33A) was “inactive” and the Potency (CASKI) was “inactive”. For the same compound, the Potency (Es-2) was “inactive”, the Potency (HeLa) was “inactive” and the Potency (Hek293T) was “inactive”. The Potency (JEG-3) was “inactive” and the Potency (OV90) was “inactive”.
`CCC(C)c1ccc(NC(=O)Cn2cnc3c2c(=O)n(C)c(=O)n3C)cc1` (stereo not given) was tested, and the max response (CRL-7250) was -7.14%, the max response (HaCat) was -17.7% and the max response (KB-3-1) was -2.48%. For the same compound, the max response (NIH3T3) was -2.04%, the Potency (C33A) was “inactive” and the Potency (CAOV3) was “inactive”. For the same compound, the Potency (CASKI) was “inactive”, the Potency (Es-2) was “inactive” and the Potency (HeLa) was “inactive”. The Potency (Hek293T) was “inactive”, the Potency (JEG-3) was “inactive” and the Potency (OV90) was “inactive”.
`O=C(CSc1nc2ccccc2c(=O)n1-c1ccccc1)Nc1ccc2c(c1)CCC2` was tested, and the max response (CRL-7250) was 1.59%, the max response (HaCat) was -10.2% and the outcome (KB-3-1) was “inactive”. For the same compound, the max response (NIH3T3) was -0.829%, the Potency (C33A) was “inactive” and the Potency (CAOV3) was “inactive”. For the same compound, the Potency (CASKI) was “inactive”, the Potency (Es-2) was “inactive” and the Potency (HeLa) was “inactive”. For the same compound, the Potency (Hek293T) was “inactive”, the Potency (JEG-3) was “inactive” and the Potency (OV90) was “inactive”.
`C=C[C@](C)(O)CC[C@H]1C(C)=CC(=O)[C@H]2C(C)(C)CCC[C@]12C` showed a max response (CRL-7250) of -9.12%, a max response (HaCat) of 1.13% and a max response (KB-3-1) of -5.31%. For the same compound, the max response (NIH3T3) was 0.554%, the Potency (C33A) was “inactive” and the Potency (CAOV3) was “inactive”. The Potency (CASKI) was “inactive”, the Potency (Es-2) was “inactive” and the Potency (HeLa) was “inactive”. The Potency (Hek293T) was “inactive”, the Potency (JEG-3) was “inactive” and the Potency (OV90) was “inactive”.
`COc1c(C(C)C)c(O)c(O)c2c1C(OC)[C@H]1OC(=O)[C@@]23CCCC(C)(C)[C@H]13` (stereo not given in full) was tested, and the outcome (CRL-7250) was “inactive”, the max response (HaCat) was -9.13% and the outcome (KB-3-1) was “inactive”. The max response (NIH3T3) was -6.75%, the Potency (C33A) was “inactive” and the Potency (CAOV3) was “inactive”. The Potency (CASKI) was “inactive”, the Potency (Es-2) was “inactive” and the Potency (HeLa) was “inactive”. The Potency (Hek293T) was “inactive”, the Potency (JEG-3) was “inactive” and the Potency (OV90) was “inactive”.
`Cn1cc(C2=C(c3coc4ccccc34)C(=O)NC2=O)c2cc(Br)ccc21` was tested, and the max response (CRL-7250) was 2.54%, the max response (HaCat) was 3.32% and the outcome (KB-3-1) was “inactive”. For the same compound, the outcome (NIH3T3) was “inactive”, the Potency (C33A) was “inactive” and the Potency (CAOV3) was “inactive”. The Potency (CASKI) was “inactive”, the Potency (Es-2) was “inactive” and the Potency (HeLa) was “inactive”. The Potency (Hek293T) was “inactive” and the Potency (OV90) was “inactive”.
Work on `Cc1nc(N2CCN(C(=O)c3ccco3)CC2)c2c3c(sc2n1)CCCC3` yielded a max response (CRL-7250) of -5.8%, a max response (HaCat) of 1.01% and a max response (KB-3-1) of -12.8%. The max response (NIH3T3) was 1.1%, the Potency (C33A) was “inactive” and the Potency (CAOV3) was “inactive”. For the same compound, the Potency (Es-2) was “inactive”, the Potency (HeLa) was “inactive” and the Potency (Hek293T) was “inactive”. The Potency (JEG-3) was “inactive” and the Potency (OV90) was “inactive”.
In the case of `C=CC(C)(C)c1[nH]c2ccccc2c1C[C@@H]1NC(=O)[C@H](C)NC1=O`, the max response (CRL-7250) is reported as -22.2%, the max response (HaCat) is reported as 1.83% and the max response (KB-3-1) is reported as 3.23%. For the same compound, the outcome (NIH3T3) was “inactive”, the Potency (C33A) was “inactive” and the Potency (CASKI) was “inactive”. For the same compound, the Potency (Es-2) was “inactive”, the Potency (HeLa) was “inactive” and the Potency (Hek293T) was “inactive”. For the same compound, the Potency (JEG-3) was “inactive” and the Potency (OV90) was “inactive”.
`C=CC(C)(O)CC[C@@H]1[C@@]2(C)CCCC(C)(C)C2CC[C@@]1(C)O` (stereo not given in full) was tested, and the max response (CRL-7250) was -17.3%, the max response (HaCat) was -28.7% and the max response (KB-3-1) was -9.76%. For the same compound, the max response (NIH3T3) was -17%, the Potency (C33A) was “inactive” and the Potency (CASKI) was “inactive”. For the same compound, the Potency (Es-2) was “inactive”, the Potency (HeLa) was “inactive” and the Potency (Hek293T) was “inactive”. For the same compound, the Potency (JEG-3) was “inactive” and the Potency (OV90) was “inactive”.
With `COc1cc2c(c(OC)c1CC=C(C)C)C[C@H](c1ccc(O)c(CC=C(C)C)c1O)CO2` the max response (CRL-7250) was 2.21%, the max response (HaCat) was -6.86% and the max response (KB-3-1) was -4.62%. For the same compound, the max response (NIH3T3) was -5.48%, the Potency (C33A) was “inactive” and the Potency (CASKI) was “inactive”. The Potency (Es-2) was “inactive”, the Potency (HeLa) was “inactive” and the Potency (Hek293T) was “inactive”. The Potency (JEG-3) was “inactive” and the Potency (OV90) was “inactive”.
For `Cn1cc(-c2ccc(F)c(C(F)(F)F)c2)nc1C1CCN(c2ncnc3[nH]ncc23)CC1`, the max response (CRL-7250) was -0.425%, the max response (HaCat) was -21.3% and the max response (KB-3-1) was 0.816%. The max response (NIH3T3) was 1.5% and -4.9%, the Potency (C33A) was “inactive” and the Potency (CASKI) was “inactive”. The Potency (Es-2) was “inactive”, the Potency (HeLa) was “inactive” and the Potency (Hek293T) was “inactive”. The Potency (JEG-3) was “inactive” and the Potency (OV90) was “inactive”.
Compound `C/C(=C/CO)CCC1C(C)CCC2C(C)(C)CCCC12C` (stereo not given) has a max response (CRL-7250) of -3.35%, a max response (HaCat) of -18.8% and a max response (KB-3-1) of 6.99%. For the same compound, the max response (NIH3T3) was 1.98%, the Potency (C33A) was “inactive” and the Potency (CASKI) was “inactive”. For the same compound, the Potency (Es-2) was “inactive”, the Potency (HeLa) was “inactive” and the Potency (Hek293T) was “inactive”. The Potency (JEG-3) was “inactive” and the Potency (OV90) was “inactive”.
In the case of `O=C(COc1ccc(C(=O)c2ccccc2)cc1)NC1CCN(Cc2ccccc2)CC1`, the Potency (CRL-7250) is reported as 8.2 µM (active), the max response (HaCat) is reported as -11.4% and the max response (KB-3-1) is reported as -23%. For the same compound, the max response (NIH3T3) was -2.94%, the Potency (CAOV3) was “inactive” and the Potency (CASKI) was “inactive”. The Potency (Es-2) was “inactive”, the Potency (HeLa) was “inactive” and the Potency (JEG-3) was “inactive”.
